# Only some compounds are listed: those with a hit (about 6% of all), similar ones and a draw of the others.
# D3 ag = agonists of human D3 dopamine receptor. P35462. D3R DiscoveRx beta-arrestin cells, luminescence, 90 min. max activation, %. hit rate 0.58% among 410,000. AID 652048; in the data active = max activation above about 30%
# Target sequence (P35462 whole entry, looked up): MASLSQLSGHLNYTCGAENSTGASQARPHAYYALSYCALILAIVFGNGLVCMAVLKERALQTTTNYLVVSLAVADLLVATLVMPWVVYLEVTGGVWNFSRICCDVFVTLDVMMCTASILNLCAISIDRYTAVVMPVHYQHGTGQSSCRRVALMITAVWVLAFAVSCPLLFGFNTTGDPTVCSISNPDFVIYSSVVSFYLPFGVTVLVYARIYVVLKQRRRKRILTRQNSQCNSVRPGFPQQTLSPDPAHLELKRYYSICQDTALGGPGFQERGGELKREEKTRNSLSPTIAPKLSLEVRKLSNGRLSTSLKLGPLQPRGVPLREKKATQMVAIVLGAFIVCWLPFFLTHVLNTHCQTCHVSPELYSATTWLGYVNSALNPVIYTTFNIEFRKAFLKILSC
#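 Agonist-mode cell screen: cells plated at 1500/well and incubated overnight at 37 °C, then exposed to library compounds for 90 min at 37 °C. Detection reagent was added for 30–60 min at room temperature, and luminescence was read.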
# DRD3 antagonist = blocks the human D3 dopamine receptor; P35462; D3R cells, DiscoveRx beta-arrestin luminescence, antagonist mode; stronger effect = lower value; max response, negative = inhibition, %; hit rate 2.5% among 360,000; AID 652054; in the data active = max response below about -50%; inconclusive = no clear call, values can overlap the other calls
#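 Cells expressing the human receptor were seeded at 1500 cells/well, incubated overnight at 37 degrees C in 5% CO2, then exposed to library compounds with dopamine controls for 90 minutes at 37 degrees C before luminescent detection.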
# D1 ag = activates the human D1 dopamine receptor; HEK293 T-REx D1 cells, calcium flux, agonist mode; P21728; activation, % at 2 µM; AID 504660; hit rate 1% among 360,000; in the data active = activation above about 30%
#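 Inducible HEK293 T-REx D1 cells, force-coupled to calcium signalling, were plated at 4000 cells/well with tetracycline and held overnight at 30 C. After no-wash calcium dye loading, compound-evoked calcium rise over 180 s flagged agonists.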
# D1 PAM = potentiators of human D1 dopamine receptor. HEK293 TREx D1 cells, calcium flux, dopamine EC20 potentiation. potentiation, % at 10 µM. hit rate 0.036% among 360,000; in the data active = potentiation above about 30%
# D1 antagonist = antagonists of human D1 dopamine receptor | HEK293 TREx D1 cells, calcium flux, dopamine EC80; stronger effect = lower value | hit rate 3.2% among 360,000 | AID 504652 | activity change, negative = inhibition, % at 10 µM | P21728; in the data active = activity change below about -30%
#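 Kinetic fluorescence of a calcium dye serves as the read-out. D1-expressing Hek293 Trex cells, induced overnight at 30 C, are exposed to compound for 180 s before an EC80 dopamine addition, then read 180 s further.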
# Hits are given with their value; – = inactive; ? = inconclusive; · = not tested or not shown.
SMILES,D3 ag,DRD3 antagonist,D1 ag,D1 PAM,D1 antagonist
Nc1c(-c2ccc(Cl)cc2)cnn1-c1ccccc1,–,–,–,–,–
COc1ccc(/C=C/C(=O)Nc2ccccc2C(=O)O)cc1,–,–,–,–,–
CCN(CC)c1cc2c(cc1F)c(=O)c(S(=O)(=O)c1ccc(OC)cc1)cn2CC,–,·,–,–,–
COc1cc(CC(=O)OCC(=O)NCC(C)C)cc(OC)c1OC,–,–,–,–,-33
COc1ccc(OC)c(CNc2ncc(-c3ccc(F)cc3)n2C)c1,–,?,–,–,-55
Cc1ccc(S(=O)(=O)N2CCN(c3nc(-c4ccc(F)cc4)nc4cc(Cl)ccc34)CC2)cc1,·,·,–,–,–
OC(CNCC1CCCO1)Cn1c2ccc(Cl)cc2c2cc(Cl)ccc21 (configuration not stated),–,–,–,–,-32
Fc1ccc(C2=NNC(=NCc3ccccc3)SC2)cc1F,–,–,–,–,-40.2
CCOC(=O)C1=C(CN2CCN(c3cc(C)ccc3C)CC2)NC(=O)NC1c1ccc(Cl)cc1 (configuration not stated),–,·,–,–,–
Cc1ccc(-c2nnn(CC(=O)NC3CC4CCC3C4)n2)cc1 (configuration not stated),–,–,–,–,–
COc1ccc(Cl)cc1NC(=S)NCCC(c1ccccc1)c1ccccc1,–,-65,–,–,–
O=C(CCN1C(=O)COc2ccccc21)NCCC1=CCCCC1,–,-110,–,–,–
CC(=O)c1ccc(NC(=O)CC2Oc3ccc(C)cc3NC2=O)cc1 (configuration not stated),–,·,–,–,–
Cc1ccc(-c2nnc(Nc3cccc(C(F)(F)F)c3)c3ccccc23)cc1S(=O)(=O)N1CCOCC1,–,·,–,–,–
Cc1cc(C)cc(Oc2c(C(F)(F)F)oc3c(CN4CCCC(C)C4)c(O)ccc3c2=O)c1 (configuration not stated),–,·,–,–,–
COc1ccc(NC(=O)CC2CCCC2)cc1OC,–,–,–,–,-46
CC(=O)Nc1ccc(S(=O)(=O)N2CCN(c3ccc([N+](=O)[O-])cc3)CC2)cc1,–,–,–,–,-35.2
CCN(C(=O)CSc1nc2ccccc2n1CC(=O)N1CCCC(C)C1)c1ccccc1 (configuration not stated),–,·,–,–,–
Cc1ccc(-c2nnc(COC(=O)c3cc(=O)[nH]c4ccccc34)o2)cc1,–,–,–,–,-85
CCOC(=O)C1(Cc2ccccc2C)CCCN(C(=O)CN2CCCCC2=O)C1 (configuration not stated),58,–,–,–,–
COc1cccc(NC(=O)Nc2nc(-c3ccc(OC)c(OC)c3)cs2)c1,49,–,–,–,-40
COc1ccccc1NC(=O)Nc1nc(C(N)C2CCCCC2)cs1 (configuration not stated),–,?,·,·,·
Nc1nc(COC(=O)c2ccc3c(c2)OCCO3)nc(Nc2ccccc2)n1,–,–,33,–,-31
Cn1c(-c2ccc(F)cc2)cnc1NCc1ccccc1,–,–,–,–,–
CCOc1ccc(/C=C/C(=O)c2ccccc2)cc1,–,–,–,–,–
SMILES,D3 ag,DRD3 antagonist,D1 ag,D1 PAM,D1 antagonist
Cc1sc(NC(=O)c2ccc(Br)s2)c(C(N)=O)c1C,–,?,–,31,–
O=C(Nc1nc(-c2nc3ccccc3s2)cs1)c1ccc(S(=O)(=O)N2CCOCC2)cc1,51,–,–,–,–
Cc1nnc(NC(=O)c2sc3ccccc3c2Cl)s1,–,-73,–,–,–
Cc1[nH]c2ccccc2c1C(=O)C(=O)N1CC(C)OC(C)C1 (configuration not stated),–,–,–,–,–
CCOC(=O)c1cccc(NC(=O)CCc2c(C)nn(-c3ccc(N4CCCCC4)nn3)c2C)c1,–,·,–,–,–
COc1cccc2c1O/C(=N\O)C(C(=O)Nc1cccc(Br)c1)C2 (configuration not stated),–,-54,–,–,–
CC1CN(C(=O)CCC(=O)NCc2ccc(Cl)cc2)c2ccccc2O1 (configuration not stated),–,–,–,–,-83.1
CCOCCCn1c(=N)c(C(=O)NCc2cccnc2)cc2c(=O)n3cc(C)ccc3nc21,–,·,34,–,–
CC(=O)N1CCN(c2ccc(S(=O)(=O)NCCN(C(C)C)C(C)C)cc2[N+](=O)[O-])CC1,–,–,–,–,–
COCc1nnc(NC(=O)c2ccc(S(=O)(=O)N(CC(C)C)CC(C)C)cc2)o1,–,–,–,–,–
COc1cc(/C=N/NC(=O)c2ccc(N)cc2)ccc1OC(=O)c1cccc(C)c1,–,–,–,–,-40.7
CN1CCCC(OC(=O)c2ccccc2F)C1 (configuration not stated),–,–,–,–,–
O=C(NCCc1nc2ccccc2n1Cc1ccc(Cl)cc1Cl)c1ccco1,–,·,–,–,–
CC(=O)Nc1cccc(Nc2nc3ccccc3n3c(C)nnc23)c1,–,·,–,–,–
COc1ccc(OC)c(NC(=O)COCc2cc(-c3ccc(F)cc3)on2)c1,–,·,–,–,–
CN1c2ccsc2C(O)=C(C(=S)Nc2ccc(F)c(Cl)c2)S1(=O)=O,–,-93,–,–,–
O=C(N/C=C\c1ccccc1)NCc1ccc(Cl)cc1Cl,–,–,–,–,–
CN(C)C(=O)CCSC(SCCC(=O)O)c1cccc(/C=C/c2ccc3ccc(Cl)cc3n2)c1 (configuration not stated),–,·,·,·,·
Cc1cccc(C(=O)OCc2cc(=O)n3nc(C4CC4)sc3n2)c1,–,·,–,–,-31
CN1CCN(c2ccccc2NC(=O)c2ccc(-c3ccc(Cl)c(Cl)c3)o2)CC1,–,–,–,–,–
O=C1CCC[C@H]2c3[nH]c4ccccc4c3CCN12,–,-51,·,·,·
CC(C)(C)n1ncc2c(=O)n(CC(=O)Nc3ccc(Cl)cc3)cnc21,–,-54,–,–,–
CCCCn1c(CNC(=O)c2ccc(OC)cc2)nnc1SCC(=O)Nc1ccccc1,–,·,–,–,-69
O=C(CCCSc1nc2ccccc2[nH]1)NC1CCCCC1,–,–,–,–,–
Cc1ccccc1NC(=O)Cc1nc(COC(=O)c2ccc(NC(N)=O)cc2)cs1,–,–,·,·,·
CC(=O)Nc1ccc(/C=C/c2nc3ccccc3o2)cc1,–,–,–,–,–
CCCCN(CC)Cc1ccc(CNS(=O)(=O)c2cc3c(cc2Cl)NC(=O)CO3)o1,–,·,–,–,–

# From PubChem
